This note sets out measurements from PubChem BioAssay (Tox21).

For assay [1], the target named is Nuclear receptor ROR-gamma (Homo sapiens) (UniProt P51449). Put plainly: qHTS assay to identify small molecule antagonists of the retinoid-related orphan receptor gamma (ROR-gamma) signaling pathway (AID 1159521; note: nearly all actives have a fitted effect of over 50% in size; note: potency is the fitted concentration of half-maximal effect). In short, it runs like this: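 Readout: ONE-Glo luciferase luminescence, 30 min at room temperature. System: Tet-on RORγ CHO, RORE-LUC. Sequence: compound 2 h, doxycycline 1 uM final, 16 h at 37 C.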
(In general: In qHTS, concentration-response curves come from the screen itself.)

Assay [2] is described as follows: qHTS assay to identify small molecule agonists of the AP-1 signaling pathway - cell viability counter screen (AID 1159525; calls by dose curve; note: nearly all actives have a fitted effect of over 55% in size). The gist of the method:
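Same-well cytotoxicity counter screen of the Tox21 10K library in ME-180 cells. The readout is ATP-dependent luminescence after 5 h compound treatment. Data are normalised to DMSO and tetra n-octyl ammonium bromide controls.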

Assay [3] in a line: qHTS assay to identify small molecule agonists of the AP-1 signaling pathway (AID 1159526; calls by dose curve).
The target of assay [4] is Retinoic acid receptor RXR-alpha (Homo sapiens) (UniProt P19793). Put plainly: qHTS assay to identify small molecule agonists of the RXR signaling pathway (AID 1159527; calls by dose curve; note: nearly all actives have a fitted effect of over 35% in size; note: potency is the fitted concentration of half-maximal effect). In short, it runs like this:
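Reporter activation is measured as beta-lactamase activity via FRET substrate cleavage (emission 460/530 nm) in HEK 293T cells expressing an RXR-alpha-driven bla construct, following 16 hr compound exposure at 37 C.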

The nature of assay [5]: qHTS assay to identify small molecule agonists of the RXR signaling pathway - cell viability counter screen (AID 1159529). Note: series mostly up to about 77 µM; nearly all actives have a fitted effect of over 50% in size. In short, it runs like this:
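Tox21 10K compounds were tested for cytotoxicity against GeneBLAzer RXR-alpha HEK 293T cells grown in 2% charcoal-stripped FBS. Exposure lasted 16 hr at 37 C, 5% CO2; viability read by CellTiter-Glo luminescence.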

Assay [6] is described as follows: qHTS assay to identify small molecule antagonists of the retinoid acid receptor (RAR) signaling pathway - cell viability counter screen (AID 1159551). Note: nearly all actives have a fitted effect of over 35% in size. The gist of the method:
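Cytotoxicity counter screen: ATP content quantified by CellTiter-Glo luminescence in C3RL4 cells treated 6 hr at 37 C with compound and retinol (1 uM final). Cells plated at 1,000/well and cultured overnight before dosing.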

The nature of assay [7]: qHTS assay to identify small molecule antagonists of the retinoic acid receptor (RAR) signaling pathway (AID 1159552; note: nearly all actives have a fitted effect of over 50% in size). In short, it runs like this:
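Overnight-plated C3RL4 reporter cells get compound, then retinol to 1 uM final; plates sit 6 hr at 37 C, 5% CO2. A luciferase reagent is added and light output recorded after 30 min at room temperature.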

Assay [8] can be described thus: qHTS assay to identify small molecule antagonists of the estrogen related receptor (ERR) signaling pathway from Tox21 library - cell viability counter screen (AID 1224834). Note: nearly all actives have a fitted effect of over 30% in size. The gist of the method:
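CellTiter-Fluor fluorescence, read after 30 min at 37 C, measures viability of ERR cells. Cells plated at 2,000/well and incubated 6 h before pin-tool compound addition, then exposed 17.5 hours at 37 C.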

The target of assay [9] is Luciferin 4-monooxygenase (Photinus pyralis) (UniProt P08659). Put plainly: qHTS assay to identify small molecule inhibitors of firefly luciferase (AID 1224835). Note: series mostly up to about 120 µM; nearly all actives have a fitted effect of over 25% in size. The gist of the method:
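Biochemical qHTS: compounds run as interplate titrations against purified firefly enzyme, with D-luciferin and ATP each at its KM concentration. Light output recorded by CCD imaging.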

Assay [10] is described as follows: qHTS assay to identify small molecule agonists of the constitutive androstane receptor (CAR) signaling pathway - cell viability counter screen (AID 1224836). Note: series mostly up to about 92 µM; nearly all actives have a fitted effect of over 45% in size. The gist of the method: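 Fluorescence from CellTiter-Fluor indicates live cells after 23 h exposure. The human hepatoma line expresses hCAR and a CYP2B6-2.2kb reporter. Incubation medium contains 0.75 uM PK11195 (final).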

The nature of assay [11]: qHTS assay to identify small molecule antagonists of the constitutive androstane receptor (CAR) signaling pathway - cell viability counter screen (AID 1224837). Note: series mostly up to about 92 µM; nearly all actives have a fitted effect of over 45% in size. In short, it runs like this:
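Cytotoxicity counter-screen: CellTiter-Fluor fluorescence after 23 h compound exposure (15-point qHTS) in double-stable HepG2-CYP2B6-hCAR cells, with 50 nM CITCO added.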

Assay [12] addresses Nuclear receptor subfamily 1 group I member 3 (Homo sapiens) (UniProt Q14994). The assay can be described thus: qHTS assay to identify small molecule antagonists of the constitutive androstane receptor (CAR) signaling pathway (AID 1224838).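 Note: HepG2 cells stably expressing hCAR with CYP2B6 luciferase reporter stimulated by CITCO; nearly all actives have a fitted effect of over 40% in size.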 In short, it runs like this: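 Antagonism measured as luciferase signal (ONE-Glo, 30 min, room temperature) in CAR-stimulated cells: HepG2-CYP2B6-hCAR double-stable line exposed 24 hr at 37 C to compound in a 15-point series plus 50 nM CITCO.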

Assay [13] shares this target. The assay can be described thus: qHTS assay to identify small molecule agonists of the constitutive androstane receptor (CAR) signaling pathway (AID 1224839). Note: nearly all actives have a fitted effect of over 15% in size. Note: potency is the fitted concentration of half-maximal effect. In short, it runs like this:
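Stable hCAR/CYP2B6-2.2kb HepG2 line in DMEM with 10% FBS; compounds (15 concentrations) and 0.75 uM PK11195 final, 24 h at 37 C/5% CO2, then ONE-Glo luminescence after 30 min.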

A short description of assay [14]: qHTS assay to identify small molecule agonists of the retinoic acid receptor (RAR) signaling pathway (AID 1159553). The gist of the method:
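Luminescence was measured 30 min after luciferase reagent addition at room temperature. Before that, C3RL4 reporter cells (1,000 per well, plated overnight) were treated with compound for 6 hr at 37 C and 5% CO2.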

Assay [15] in a line: qHTS assay to identify small molecule antagonists of the estrogen related receptor (ERR) signaling pathway - cell viability counter screen (AID 1224818).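 Note: series mostly up to about 46 µM; viability measured after 17.5 h of compound exposure.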 In short, it runs like this:
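Cytotoxicity counter screen: fluorescence from CellTiter-Fluor, added after 17.5 h compound exposure at 37 C and read 30 min later. ERR cell line seeded at 2,000 cells/well, preincubated 6 h before dosing.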

Assay [16] can be described thus: qHTS assay to identify small molecule antagonists of the estrogen related receptor signaling pathway with the pleiotropic PPARgamma coactivator (PGC) cell viability counter screen (AID 1224822; note: series mostly up to about 46 µM). The gist of the method: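 Viability counter-screen read by fluorescence intensity after 30 min with CellTiter-Fluor at 37 C; PGC/ERR reporter cells were exposed to compounds for 17.5 h at 37 C following a 6 h preincubation.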

Inconclusive results are not listed. A number with no mark means an inactive call. Activity calls are given as the source filed them. Unless noted, calls come from the whole dose curve; as a rule, active = well fitted curve in the direction sought with a large enough effect in the repeat runs; inconclusive = weak or mixed curves; inactive = no such curve, though single readings can be large; an effect the other way counts as inactive or inconclusive.

Chain of Retinoic acid receptor RXR-alpha (Homo sapiens) (P19793 whole entry, looked up): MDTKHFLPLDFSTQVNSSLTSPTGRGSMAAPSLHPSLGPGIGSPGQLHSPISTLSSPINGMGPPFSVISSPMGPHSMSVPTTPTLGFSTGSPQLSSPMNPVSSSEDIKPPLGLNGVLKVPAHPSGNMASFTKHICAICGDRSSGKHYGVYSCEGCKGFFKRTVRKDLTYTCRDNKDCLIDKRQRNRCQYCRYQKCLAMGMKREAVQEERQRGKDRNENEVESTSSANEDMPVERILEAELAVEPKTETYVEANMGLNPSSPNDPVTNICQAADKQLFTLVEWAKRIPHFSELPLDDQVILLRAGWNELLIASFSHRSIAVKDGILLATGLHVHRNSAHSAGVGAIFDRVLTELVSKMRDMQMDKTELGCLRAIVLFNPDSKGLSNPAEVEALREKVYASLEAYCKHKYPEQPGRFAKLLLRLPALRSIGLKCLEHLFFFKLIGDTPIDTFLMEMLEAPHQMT
Chain of Nuclear receptor subfamily 1 group I member 3 (Homo sapiens) (Q14994 whole entry, looked up): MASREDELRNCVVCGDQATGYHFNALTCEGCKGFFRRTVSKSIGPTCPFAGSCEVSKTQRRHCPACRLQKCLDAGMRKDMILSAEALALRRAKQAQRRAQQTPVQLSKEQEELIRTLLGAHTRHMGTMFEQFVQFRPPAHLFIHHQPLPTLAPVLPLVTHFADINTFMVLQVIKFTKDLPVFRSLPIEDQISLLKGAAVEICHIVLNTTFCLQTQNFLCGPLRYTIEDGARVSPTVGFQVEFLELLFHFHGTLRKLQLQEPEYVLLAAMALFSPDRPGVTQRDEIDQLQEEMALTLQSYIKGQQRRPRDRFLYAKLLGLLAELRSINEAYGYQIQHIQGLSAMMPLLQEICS
Chain of Luciferin 4-monooxygenase (Photinus pyralis) (P08659 whole entry, looked up): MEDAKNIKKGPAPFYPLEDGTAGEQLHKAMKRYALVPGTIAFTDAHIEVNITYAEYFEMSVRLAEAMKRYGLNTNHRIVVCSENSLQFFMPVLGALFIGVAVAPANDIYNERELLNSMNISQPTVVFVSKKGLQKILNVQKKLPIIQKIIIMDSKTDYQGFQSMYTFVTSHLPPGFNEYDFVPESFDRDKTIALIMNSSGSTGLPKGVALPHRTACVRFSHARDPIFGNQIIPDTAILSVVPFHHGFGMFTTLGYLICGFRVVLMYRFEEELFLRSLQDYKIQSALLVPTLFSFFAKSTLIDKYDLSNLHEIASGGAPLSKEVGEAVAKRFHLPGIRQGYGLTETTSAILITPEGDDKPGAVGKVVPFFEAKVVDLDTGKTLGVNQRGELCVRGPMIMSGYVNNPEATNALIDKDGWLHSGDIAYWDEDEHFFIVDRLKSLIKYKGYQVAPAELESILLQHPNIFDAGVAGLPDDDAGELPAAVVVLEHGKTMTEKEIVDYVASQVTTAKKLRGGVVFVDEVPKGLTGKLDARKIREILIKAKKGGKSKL

On to `C1=CCCC1`, for which the Potency result in assay [1], in [2], in assay [3], in assay [4], in assay [5] and in assay [6] was “inactive” in each case. The Potency result in assay [7], in assay [8], in assay [9], in assay [10] and in assay [11] was “inactive” in each case.
With `Cc1c[nH]c(=O)[nH]c1=O`, the Potency entry in assay [1], in [2], in assay [3], in [5], in assay [6] and in assay [7] was “inactive” in each case. Moreover, the Potency entry in assay [8], in assay [9], in assay [10] and in assay [11] was “inactive” in each case.
Turning to `CC(=O)CC(N)=O`, the Potency result in assay [1], in assay [2], in [3], in assay [4], in assay [5] and in [6] was “inactive” throughout. Moreover, the Potency entry in [7], in [8], in [9], in assay [10] and in assay [11] was “inactive” each time.
On to `Cc1cccc(C)c1C`, for which the Potency result in [1], in [2], in assay [3], in assay [4], in assay [5] and in assay [6] was “inactive” each time. For the same compound, the Potency result in [8], in assay [9], in [10], in [11], in assay [12] and in [13] was “inactive” throughout.
`C=CC(C)(C)O`: the Potency result in assay [1], in [2], in [3], in assay [4], in assay [5] and in assay [6] was “inactive” each time. The Potency entry in assay [8], in [9], in assay [10], in assay [11] and in [13] was “inactive” throughout.
On to `C/C(=N\[Si](C)(C)C)O[Si](C)(C)C`, for which the Potency entry in assay [1], in assay [2], in assay [3], in assay [5], in assay [6] and in [8] was “inactive” each time. For the same compound, the Potency result in assay [9], in [10], in assay [11], in assay [12] and in [13] was “inactive” in each case.
Regarding `O=C1CCCCCCCCCCCCCC1`, the Potency result in assay [1], in assay [2], in [3], in assay [4], in assay [5] and in assay [6] was “inactive” in each case. In addition, the Potency result in assay [7], in assay [14], in [8], in assay [9], in [10] and in assay [11] was “inactive” in each case. Moreover, in assay [12], the Potency entry was “inactive”. For the same compound, the Potency in [13] was 30.6 µM (active).
As for `Nc1cccnc1N`, the Potency entry in assay [1], in assay [2], in assay [3], in [4], in [5] and in [6] was “inactive” in each case. The Potency result in [7], in assay [9], in assay [12] and in assay [13] was “inactive” in each case.
With `Brc1cc(Br)cc(Br)c1`, the Potency result in assay [1], in assay [2], in assay [3], in assay [5], in assay [6] and in assay [8] was “inactive” throughout. Also, the Potency result in assay [9], in [10], in assay [11] and in [13] was “inactive” in each case.
As to `CC(C)(C)c1cc(CCC(=O)OCCSCCOC(=O)CCc2cc(C(C)(C)C)c(O)c(C(C)(C)C)c2)cc(C(C)(C)C)c1O`, the Potency result in assay [1], in [2], in assay [3], in [4], in [5] and in assay [6] was “inactive” each time. Further, the Potency result in [8], in assay [9], in assay [10], in assay [11], in [12] and in assay [13] was “inactive” each time.
In the case of `Clc1ccc2c(Cl)ccnc2c1`, the Potency result in [1], in assay [2], in [3], in [4], in assay [5] and in [6] was “inactive” in each case. Moreover, the Potency result in assay [7], in [8], in assay [10], in [11], in assay [12] and in assay [13] was “inactive” each time.
As for `C/C(=C\c1ccc(C(=O)O)cc1)c1ccc2c(c1)C(C)(C)CCC2(C)C`, the Potency entry in assay [1], in assay [2], in [3], in assay [5], in assay [6] and in [15] was “inactive” each time. For the same compound, the Potency entry in [16], in assay [8], in assay [10] and in assay [11] was “inactive” throughout. Further, the Potency in assay [4] is 0.952 µM (active).
Consider `CCN(CC)c1ccc(C=O)cc1`, for which the Potency entry in assay [1], in assay [2], in [3], in assay [5], in assay [6] and in assay [7] was “inactive” each time. For the same compound, the Potency entry in assay [8], in assay [10], in assay [11] and in [12] was “inactive” each time.
Turning to `O=c1cc[nH]cc1`, the Potency entry in assay [1], in assay [2], in [3], in assay [5], in assay [6] and in [8] was “inactive” each time. Moreover, the Potency entry in assay [9], in assay [10], in assay [11], in assay [12] and in assay [13] was “inactive” throughout.
In the case of `CC(c1cc(C(C)(C)C)cc(C(C)(C)C)c1O)c1cc(C(C)(C)C)cc(C(C)(C)C)c1O`, the Potency was 19.3 µM (active) in assay [1] and 3.47 µM (active) in assay [4]. Moreover, the Potency entry in assay [2], in assay [3], in assay [6], in [8], in [9] and in assay [10] was “inactive” each time. For the same compound, the Potency entry in assay [11] is “inactive”.
Turning to `CC/C=C(\C)C=O`, the Potency result in assay [1], in assay [2], in [3], in [5], in assay [6] and in assay [8] was “inactive” in each case. Further, the Potency entry in assay [9], in [10], in [11], in assay [12] and in [13] was “inactive” throughout.
Regarding `O[Si](c1ccccc1)(c1ccccc1)c1ccccc1`, the Potency is 24.3 µM (active) in [1] and 30.6 µM (active) in [13]. The Potency entry in assay [2], in assay [3], in assay [5], in [6], in [9] and in assay [10] was “inactive” each time. Further, the Potency entry in [11] and in [12] was “inactive” throughout.
Turning to `CC(CC(C)(C)C)CC(C)(C)CC(C)(C)C` (stereo not drawn), the Potency entry in assay [1], in assay [2], in [3], in assay [5], in assay [6] and in [8] was “inactive” throughout. Besides, the Potency result in assay [9], in assay [10], in assay [11], in assay [12] and in assay [13] was “inactive” throughout.
`Cc1cccc2c1ccc1ccccc12`: the Potency entry in [1], in assay [2], in [3], in assay [5], in assay [6] and in assay [7] was “inactive” in each case. In addition, the Potency result in assay [8], in [10] and in assay [11] was “inactive” throughout. Further, in [13], the Potency was 61.1 µM (active).
Regarding `O=C1c2ccccc2C(=O)c2c(Cl)cccc21`, the Potency result in [1], in [2], in assay [3], in assay [4], in [6] and in assay [7] was “inactive” in each case. The Potency result in [8], in [9], in assay [10] and in assay [11] was “inactive” throughout. The Potency in [13] is 28.9 µM (active).
